ELG1 DNA repair – qHTS screen for small molecules that inhibit ELG1-dependent DNA repair in human embryonic kidney (HEK293T) cells expressing luciferase-tagged ELG1. HEK293T ELG1-luciferase reporter, luminescence, 16 h; DNA damage induced by 5-fluorouridine. Potency, µM (titrated, usually from 46.1 µM), for inactives: top-dose activity change, negative = inhibition, usual class: inhibitors. 2.3% of 330,000 active; note: potency is the fitted concentration of half-maximal effect; nearly all actives have a fitted effect of over 55% in size
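Cells (2,000 per well) received 5-fluorouridine plus test compound or DMSO and were incubated 16 hr at 37 °C, 5% CO2. Luciferase activity was read by luminescence 30 min after ONE-Glo addition; signal suppression marked inhibition of damage-induced ELG1 function.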
IL-1B inflam inh – qHTS for Inhibitors of Inflammasome Signaling: IL-1-beta AlphaLISA Primary Screen; THP-1 LPS/ATP IL-1B secretion, AlphaLISA, 16 h; active compounds read low; activity change, % at 57.5 µM; 4.7% of 360,000 active; in the data active = activity change below about -50%; inconclusive = mostly about -30% to -49%
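Secreted IL-1B measured by AlphaLISA bead assay after 16 h compound exposure of THP-1 cells; compounds (final up to 57.5 uM) added 1 h before LPS (250 ng/mL) and ATP (1.25 mM) stimulation; lower signal means less secretion.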
Giardia kill – Small Molecules that selectively kill Giardia lamblia: qHTS; Giardia lamblia trophozoite viability; 0.15% of 340,000 active; activity change, % at 7.66 µM, hits read low; AID 540267, 2011; in the data active = activity change below about -80%; inconclusive = between about -30% and that limit;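 note: parasites exposed to compound for two days anaerobically before the ATP read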
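Giardia trophozoites, 100 cells per well, were exposed to compounds for 48 hrs at 37 deg C under anaerobic conditions; viability was then read as ATP content by bioluminescence after 15-30 min at room temperature.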
TDP1 cell noCPT – qHTS for Inhibitors of human tyrosyl-DNA phosphodiesterase 1 (TDP1): qHTS in cells in absence of CPT. DT40 Tdp1-/- hTDP1 cells, no CPT, ATP luminescence, 48 h. Potency, µM (series often up to 46.2 µM), inactives show at the top dose activity change, negative = growth inhibition, hits mostly inhibitors. 15% of 420,000 active. AID 686978, 2013; note: potency is the fitted concentration of half-maximal effect; nearly all actives have a fitted effect of over 55% in size
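DT40 Tdp1-/-;hTDP1 cells, no CPT (DMSO vehicle only), 400 cells/well; compounds pin-transferred; ≥48 hr, 37 °C; CellTiter-Glo 30 min RT dark, luminescence read.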
TDP1 block – qHTS Assay for Inhibitors of Tyrosyl-DNA Phosphodiesterase (TDP1) | recombinant TDP1, AlphaScreen DNA substrate cleavage | Tyrosyl-DNA phosphodiesterase 1 (Homo sapiens), Q9NUW8 | AID 485290, 2010 | 0.28% of 350,000 active | Potency, µM (doses to about 130 µM), inactives show at the top dose activity change, negative = inhibition, actives largely listed as inhibitors; note: potency is the fitted concentration of half-maximal effect; nearly all actives have a fitted effect of over 40% in size
Target sequence (Q9NUW8 whole entry, looked up): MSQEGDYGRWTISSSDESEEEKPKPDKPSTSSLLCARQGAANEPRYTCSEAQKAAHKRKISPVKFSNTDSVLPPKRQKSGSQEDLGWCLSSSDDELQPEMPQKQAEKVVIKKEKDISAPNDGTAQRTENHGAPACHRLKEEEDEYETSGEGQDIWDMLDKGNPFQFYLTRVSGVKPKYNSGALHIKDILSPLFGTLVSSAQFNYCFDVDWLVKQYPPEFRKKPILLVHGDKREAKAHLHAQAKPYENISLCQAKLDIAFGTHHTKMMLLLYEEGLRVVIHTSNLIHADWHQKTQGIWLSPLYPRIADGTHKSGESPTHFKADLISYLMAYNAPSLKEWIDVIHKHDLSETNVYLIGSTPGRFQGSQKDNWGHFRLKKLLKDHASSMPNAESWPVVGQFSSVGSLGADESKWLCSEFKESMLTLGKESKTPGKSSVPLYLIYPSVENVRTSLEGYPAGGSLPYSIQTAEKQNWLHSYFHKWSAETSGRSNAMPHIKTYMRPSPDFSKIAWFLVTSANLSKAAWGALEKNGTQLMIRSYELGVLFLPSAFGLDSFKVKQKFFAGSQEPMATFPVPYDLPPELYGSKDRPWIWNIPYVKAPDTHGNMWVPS
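Signal: AlphaScreen proximity between streptavidin donor and anti-FITC acceptor beads on intact substrate. Reaction: Tdp1 1 nM, substrate 15 nM final, 5 min RT after 15 min compound preincubation.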
DT40 TDP1 CPT – qHTS for Inhibitors of human tyrosyl-DNA phosphodiesterase 1 (TDP1): qHTS in cells in presence of CPT. AID 686979, 2013. chicken DT40 Tdp1-/-;hTDP1 cells + 20 nM CPT, ATP luminescence, 48 h. Potency, µM (titrated, usually from 46.2 µM), inactives show at the highest dose activity change, negative = growth inhibition, most hits filed as inhibitors. 12% of 420,000 active; note: potency is the fitted concentration of half-maximal effect; nearly all actives have a fitted effect of over 55% in size
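Cell growth measured by CellTiter-Glo luminescence after a minimum 48 h, 37 C compound exposure with 20 nM CPT in Tdp1-knockout DT40 cells stably expressing hTDP1, seeded 400/well; qHTS titration format.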
Numbers without * were called inactive; ? = inconclusive; . = not tested or not shown; [ ] = remark or other dose. Rows were chosen to be rich in hits. Some 19% of all compounds tested hit in one or more screens of this group. Unless noted, calls come from the whole dose curve; as a rule, active = well fitted curve in the direction sought with a large enough effect; inconclusive = small, poorly fitted or top-dose-only effect, or another doubt; inactive = no such curve, though single readings can be large; an effect the other way counts as inactive or inconclusive. % is set by controls: 0 for no effect and ±100 for the full control effect.

SMILES | ELG1 DNA repair | IL-1B inflam inh | Giardia kill | TDP1 cell noCPT | TDP1 block | DT40 TDP1 CPT
Cc1ccc(C(=O)Nc2ccc(F)cc2)cc1NC1=NC2CS(=O)(=O)CC2S1 (stereo not given) | -15.2% | 13.8 | -3.2 | -19.6% | . | 6.6%
CCCCOC(=O)c1ccc(NC(=O)c2ccc3c(c2)CCN3S(C)(=O)=O)cc1 | . | . | . | ? | 2.3% | -25.1%
Cc1c(N=Cc2c(O)n(Cc3ccco3)c(=O)c3ccccc23)c(=O)n(-c2ccccc2)n1C | 23.1µM* | 5.2 | 11.3 | ? | 7.7% | 20.6µM*
CC1CCCN(C(C(=O)Nc2ccc3c(c2)OCO3)c2ccccc2)C1 (stereo not given) | -8.1% | 23.6 | 3.9 | 16.4µM* | -1.2% | 14.6µM*
CCN(Cc1ccncc1)Cc1nc(Cc2ccccc2Cl)no1 | ? | 23.3 | ? | 13µM* | 5.4% | ?
Cc1cc(C)cc(Cn2cc(CN3CC(N4CCN(C)CC4)CS3(=O)=O)nn2)c1 (stereo not given) | . | -5.9 | . | -16.4% | . | 9.1%
COc1ccc(C2c3[nH]c4ccccc4c3CCN2Cc2cccn2-c2ncccn2)cc1C (stereo not given) | 20.6µM* | -26.8 | 55.9 | 16.4µM* | 4.9% | 14.6µM*
O=C(NCc1ccncc1)c1ccc(Oc2ccccc2)cc1 | 7.3% | -65.9* | -1.6 | 18.4µM* | 4.8% | 14.6µM*
CC(C)(CNC(=O)c1ccc(-c2cccc(C(F)(F)F)c2)o1)N1CCOCC1 | -2.0% | -11.4 | 1.4 | ? | . | ?
Cc1cccc(CN2CCN(C3CN(Cc4cn(Cc5ccc(F)cc5)nn4)S(=O)(=O)C3)CC2)c1 (stereo not given) | . | -4.0 | . | ? | . | ?
OCCN(Cc1ccccc1)CC(O)COc1ccc2c(c1)OCO2 (stereo not given) | 0.3% | 0.0 | -12.0 | -1.8% | . | 2.7%
CCNc1ccc(S(=O)(=O)N(C)C)cc1NCC(=O)Nc1ccc(F)c(Cl)c1 | ? | -8.2 | 14.1 | 20.6µM* | 6.8% | 11.6µM*
CCCCC(=O)N1CCN(c2nc3ccc(Br)cc3s2)CC1 | ? | -88.4* | -6.5 | 14.6µM* | 0.2% | 16.4µM*
Cc1c(CNC2CCCCC2)c(C(=O)O)c(C)n1Cc1c(F)cccc1Cl | . | . | . | -27.1% | 5.1% | -8.4%
Cc1ccc(N2CC(C(=O)Nc3nc4ccc(S(C)(=O)=O)cc4s3)CC2=O)cc1C (stereo not given) | -0.5% | 34.3 | -9.5 | -26.9% | 4.7% | -5.5%
Cn1cnc([N+](=O)[O-])c1Sc1ncn[nH]1 | 8.6% | 0.0 | 7.4 | 16.4µM* | -5.1% | 18.4µM*
C=C1C(=O)[C@]23C[C@H]1CCC2[C@]1(C)C(=O)CC[C@@](C)(C(=O)O)C1C[C@@H]3O (stereo not given in full) | . | -109.1* | . | 3.66µM* | . | 2.91µM*
O=[N+]([O-])c1ccccc1/C=N/Nc1nnc(-c2ccccc2)c(-c2ccccc2)n1 | -13.4% | 10.3 | 0.2 | 1.64µM* | 2.8% | 2.06µM*
CCCCCN(C(=O)NC(=O)Nc1ccccc1C)S(=O)(=O)c1ccccc1 | -14.7% | -23.1 | 5.5 | -28.3% | 1.4% | ?
O=C(CSc1nc2ccccc2c(=O)n1-c1cccc(C(F)(F)F)c1)NC1CC1 | -18.6% | ? | -4.6 | ? | 2.0% | 18.4µM*
CC(=O)Nc1ccc(NC(=O)c2cc([N+](=O)[O-])cc([N+](=O)[O-])c2)cc1 | -13.7% | 41.4 | 2.1 | -29.1% | 3.7% | ?
Oc1c(C(Nc2cccnc2)c2ccc(C(F)(F)F)cc2)ccc2cccnc12 (stereo not given) | . | . | . | 8.91µM* | . | ?
